# Test results from the supplement of paper PMC12494721.
# Structures can show the parent of a compound that is named as a salt.
# Tested on: Klebsiella aerogenes DSM 30053
# Assay: fold change of Histamine concentration vs plate DMSO controls (fold change (ratio)); higher = more amine produced, active = hit call of the paper (significant change in both replicates, either direction)
# Details: 20 µM; incubation time: 27 h, anaerobic, 37 °C;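 for the amine columns active = adjusted P below 0.05 in both replicates with a change the same way and a mean fold change under 0.8 or over 1.25; inactive = the rest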
# Outline: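 Extracts of whole anaerobic mGAM cultures were analysed for amines by LC–triple-quadrupole MS with dynamic MRM and external calibration curves, with drift corrected within batch. Four gut strains were grown at 37 °C for 27 h in 80 µL wells with compounds at 20 µM final, sweeteners at 50 µM final. Each value expresses fold change over plate DMSO controls. The average of 2 biological replicates is shown.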
row,SMILES,fold change of Histamine concentration
1,CCCC(C)(COC(N)=O)COC(=O)NC(C)C (stereo not drawn) [Carisoprodol],1.03 (inactive)
2,CCC1(c2cccc(O)c2)CCCCN(C)C1 (stereo not drawn) [Meptazinol hydrochloride],0.983 (inactive)
3,CC(C)(C)NCC(O)c1ccccc1Cl (stereo not drawn) [Tulobuterol hydrochloride],1.04 (inactive)
4,C[C@]12CCC(=O)C(O)=C1CC[C@@H]1[C@@H]2CC[C@]2(C)C(=O)CC[C@@H]12 [Formestane],1.05 (inactive)
5,C=C(C)[C@@H]1[C@H]2OC(=O)[C@@H]1[C@]1(O)C[C@H]3O[C@]34C(=O)O[C@H]2[C@]14C [Picrotoxinin],0.896 (inactive)
6,CCOc1cc(Oc2ccc(C(F)(F)F)cc2Cl)ccc1[N+](=O)[O-],0.981 (inactive)
7,O=C(O)C(F)(F)C(F)(F)C(F)(F)C(F)(F)C(F)(F)C(F)(F)C(F)(F)C(F)(F)C(F)(F)F [PFDeA (Perfluorodecanoic acid)],1.02 (inactive)
8,CC[C@@H](CO)NC(=O)[C@@H]1C=C2c3cccc4[nH]cc(c34)C[C@H]2N(C)C1 [Methylergometrine maleate],1.03 (inactive)
9,O=C(O)C(F)(F)C(F)(F)C(F)(F)C(F)(F)C(F)(F)C(F)(F)C(F)(F)F [PFOA (Perfluorooctanoic acid)],1.02 (inactive)
10,COc1ccc2c(c1)[C@]13CCCC[C@@H]1[C@H](C2)N(C)CC3 [Dextromethorphan hydrobromide monohydrate],0.977 (inactive)
11,CCOP(=S)(OCC)Oc1cc(C)nc(C(C)C)n1,1.04 (inactive)
12,CC(=O)NC1CCSC1=O (stereo not drawn) [Citiolone],0.819 (inactive)
13,CCCCN(CCCC)N=O [DBNA (N-nitrosodibutylamine)],1.03 (inactive)
14,CC[C@H](C)[C@H]1O[C@]2(C=C[C@@H]1C)C[C@@H]1C[C@@H](C/C=C(\C)[C@@H](O[C@H]3C[C@H](OC)[C@@H](O[C@H]4C[C@H](OC)[C@@H](O)[C@H](C)O4)[C@H](C)O3)[C@@H](C)/C=C/C=C3\CO[C@@H]4[C@H](O)C(C)=C[C@@H](C(=O)O1)[C@]34O)O2.CO[C@H]1C[C@H](O[C@H]2[C@H](C)O[C@@H](O[C@@H]3/C(C)=C/C[C@@H]4C[C@@H](C[C@]5(C=C[C@H](C)[C@@H](C(C)C)O5)O4)OC(=O)[C@@H]4C=C(C)[C@@H](O)[C@H]5OC/C(=C\C=C\[C@@H]3C)[C@]54O)C[C@@H]2OC)O[C@@H](C)[C@@H]1O,0.985 (inactive)
15,C=CCC1(CC(C)C)C(=O)NC(=O)NC1=O [Butalbital],1.01 (inactive)
16,NCC(CC(=O)O)c1ccc(Cl)cc1 (stereo not drawn) [Baclofen],1.04 (inactive)
17,N#Cc1cc(Br)c(O)c(Br)c1,1.02 (inactive)

row,SMILES,fold change of Histamine concentration
1,N#CC(CCc1ccc(Cl)cc1)(Cn1cncn1)c1ccccc1 (stereo not drawn),0.476 (inactive)
2,CN(C)C(=O)Oc1ccc[n+](C)c1 [Pyridostigmine iodide],1.05 (inactive)
3,CC(C)C[C@H](CN)CC(=O)O [Pregabalin],1.06 (inactive)
4,Clc1ccc(C(OCCN2CCCCC2)c2ccccc2)cc1 (stereo not drawn) [Cloperastine hydrochloride],0.884 (inactive)
5,O=[N+]([O-])c1ccc2ccc3cccc4ccc1c2c34 [1-Nitropyrene],0.971 (inactive)
6,COCC(=O)N(c1c(C)cccc1C)C(C)C(=O)OC (stereo not drawn),0.965 (inactive)
7,CCCN1C[C@H](CSC)C[C@@H]2c3cccc4[nH]cc(c34)C[C@H]21 [Pergolide mesylate],0.953 (inactive)
8,COc1cc(OC)nc(NC(=O)NS(=O)(=O)c2ncccc2C(=O)N(C)C)n1,0.96 (inactive)
9,CNC(C)(C)Cc1ccccc1 [Mephentermine hemisulfate],0.952 (inactive)
10,CC1(C)C(C=C(Cl)Cl)C1C(=O)OC(C#N)c1ccc(F)c(Oc2ccccc2)c1 (mixture of isomers),1.09 (inactive)
11,CCC1(CC)C(=O)C=CNC1=O [Pyrithyldione],1.03 (inactive)
12,COP(=S)(OC)Oc1nc(Cl)c(Cl)cc1Cl,1.03 (inactive)
13,Nc1nc(N)nc(NC2CC2)n1 [Cyromazine],0.979 (inactive)
14,ClC1C(Cl)C(Cl)C(Cl)C(Cl)C1Cl (stereo not drawn),0.984 (inactive)
15,CCCN(CCC)C(=O)SCc1ccccc1,1.04 (inactive)
16,Cc1ccccc1[N+](=O)[O-] [2-Nitrotoluene],0.994 (inactive)
